Data taken from PubChem BioAssay (NCI).
This is part of a sample that, as a whole, favours compounds with a hit. Of some 79,000 tested, about 15% had one in any assay. A number with no mark means an inactive call. Calls of active or inactive are those of the source. Cut-off read from the data, not from the text of the source: active = growth inhibition above about 70%; inactive = the rest.

Test: NCI Yeast Anticancer Drug Screen. Data for the cln2 rad14 strain (AID 165);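 note: 0% = growth equal to vehicle treated cultures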
Settings: S. cerevisiae cln2 rad14 strain, stronger effect = higher value
Procedure: Growth inhibition of yeast strains with defined genetic alterations is measured as a screen for potential anti-cancer activity. Selected strains with alterations in DNA damage repair or cell cycle control were exposed to compounds and growth inhibition was measured relative to vehicle treated controls. The strain used in this assay is cln2 rad14

[1] = at 5.0 µM (retest, dose inferred, filed as 0.5)
[2] = at 50.0 µM (retest, dose inferred, filed as 5.0)

Compound: COC(=O)c1ccc(SCCC(=O)CCl)cc1
- growth inhibition [1]: 14%
- growth inhibition [2]: 99% (active)
- growth inhibition (at 50.0 µM): 98.7% (active)

Compound: COc1cccc2c1C(=O)c1c(O)c3c(c(O)c1C2=O)C[C@@](O)(/C(C)=N/NC(=O)c1ccc(Cl)c(Cl)c1)C[C@@H]3OC1CC(N)C(O)C(C)O1 (some centres not stated)
- growth inhibition [1]: 5%
- growth inhibition [2]: 98% (active)
- growth inhibition (at 50.0 µM): 72.7% (active)

Compound: CN(Nc1ccc(Cl)cc1)c1ccc(Cl)cc1
- growth inhibition [1]: 5%
- growth inhibition [2]: 95% (active)
- growth inhibition (at 50.0 µM): 53.1%

Compound: N#Cc1ccc(OC(=O)Nc2c(Cl)cccc2Cl)cc1
- growth inhibition [1]: 34%
- growth inhibition [2]: 45%
- growth inhibition (at 50.0 µM): 83.9% (active)

Compound: COc1cccc(NC(=S)NC2CC(C)CC(C)(C)C2)c1 (configuration not stated)
- growth inhibition [1]: 30%
- growth inhibition [2]: 90% (active)
- growth inhibition (at 50.0 µM): 86.2% (active)

Compound: CC(C)(C)C(OC(=O)Nc1ccccc1)C(C)(C)C
- growth inhibition [1]: 9%
- growth inhibition [2]: 16%
- growth inhibition (at 50.0 µM): -61.5%

Compound: Nc1ccccc1N=Nc1c(S(=O)(=O)O)cc2cc(S(=O)(=O)O)cc(O)c2c1O
- growth inhibition [1]: 34%
- growth inhibition [2]: -10%
- growth inhibition (at 50.0 µM): 27.9%

Compound: c1ccc(Cn2nnnc2-c2ccccc2)cc1
- growth inhibition [1]: -55%
- growth inhibition [2]: -33%
- growth inhibition (at 50.0 µM): 80.5% (active)

Compound: COC1=CC(=O)c2c(O)c3c(c(O)c2C1=O)OC1(Oc2c(cc4cc(C)oc(=O)c4c2O)CC1O)C3O (configuration not stated)
- growth inhibition [1]: 98% (active)
- growth inhibition [2]: 99% (active)
- growth inhibition (at 50.0 µM): 90.5% (active)

Compound: CCC(=S)N(C)O
- growth inhibition [1]: 98% (active)
- growth inhibition [2]: 91% (active)
- growth inhibition (at 50.0 µM): 45.1%

Compound: CCCc1cc2c(cc1O)CC[C@@H]1[C@@H]2CC[C@]2(C)[C@@H](O)CC[C@@H]12
- growth inhibition [1]: -4%
- growth inhibition [2]: 77% (active)
- growth inhibition (at 50.0 µM): 88.5% (active)

Compound: COC1/C=C\OC2(C)Oc3c(C)c(O)c4c(c3C2=O)C2=NC(C)(C)N(c3ccccc3)C2=C(NC(=O)/C(C)=C\C=C\C(C)C(O)C(C)C(O)C(C)C(OC(C)=O)C1C)C4=O (configuration not stated)
- growth inhibition [1]: 2%
- growth inhibition [2]: 91% (active)
- growth inhibition (at 50.0 µM): 39.9%

Compound: C/C=C/C=N/N(c1nnc(-c2ccccc2)c(-c2ccccc2)n1)S(=O)(=O)c1ccc(C)cc1
- growth inhibition [1]: 38%
- growth inhibition [2]: 38%
- growth inhibition (at 50.0 µM): 90% (active)

Compound: C=C(CN1CCOCC1)C(=O)c1ccccc1
- growth inhibition [1]: -16%
- growth inhibition [2]: 24%
- growth inhibition (at 50.0 µM): 60.9%
